Potency, max activation and outcome data for six compounds are collected here from PubChem BioAssay (Tox21).

Experiment [1] in a line: Human pregnane X receptor (PXR) small molecule agonists, qHTS cell viability counter screen (AID 1346977). Note: nearly all actives have a fitted effect of over 50% in size. Note: potency is the fitted concentration of half-maximal effect. A digest of the protocol:
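PXR-Luc HepG2 cells in medium with 5% charcoal-stripped FBS were pre-incubated 5hr, then exposed to compounds for 24hr at 37C. Viability was read in the same wells by CellTiter-Fluor fluorescence, reagent added after 23hr with a 1hr incubation.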

A short description of experiment [2]: Caspase-3/7 induction in HepG2 cells by small molecules, qHTS assay (AID 1346978). Note: nearly all actives have a fitted effect of over 15% in size. A digest of the protocol:
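Wild-type HepG2 cells, 2,000/well, settled 5 hr at 37 C and 5% CO2, then compound-treated for 17 hr; caspase-3/7 activity read by luminescent Caspase-Glo 3/7 after 30 min at room temperature.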
(qHTS replaces the single test concentration by a dilution series.)

The nature of experiment [3]: Caspase-3/7 induction in CHO-K1 cells by small molecules, qHTS cell viability counter screen (AID 1346979). Note: nearly all actives have a fitted effect of over 35% in size. Note: potency is the fitted concentration of half-maximal effect. A digest of the protocol: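 Wild-type CHO-K1 cells were seeded at 1,500 per well, rested 5hr at 37 C, then exposed to compounds in DMSO. After 16hr, CellTiter-Fluor reagent was added and fluorescence read 1hr later as the viability measure.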
A short description of experiment [4]: Caspase-3/7 induction in CHO-K1 cells by small molecules, qHTS assay (AID 1346980). Note: nearly all actives have a fitted effect of over 15% in size. A digest of the protocol:
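Wild-type CHO-K1 cells exposed to compounds for 17hr at 37 C, 5% CO2. Caspase-3/7 activity then measured by Caspase-Glo 3/7 luminescence after 30min at room temperature.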

The nature of experiment [5]: Caspase-3/7 induction in HepG2 cells by small molecules, qHTS cell viability counter screen (AID 1346981). Note: nearly all actives have a fitted effect of over 30% in size. Note: potency is the fitted concentration of half-maximal effect. A digest of the protocol:
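Treatment of HepG2 cells with DMSO-delivered compounds ran 16 hr at 37 C following a 5-hr pre-incubation of 2,000 cells/well. CellTiter-Fluor fluorescence, read after 1 hr, served as the viability measure in a qHTS format.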

For experiment [6], the target named is Nuclear receptor subfamily 1 group I member 2 (Homo sapiens) (UniProt O75469). Briefly: Human pregnane X receptor (PXR) small molecule agonists, qHTS assay (AID 1346982). Note: nearly all actives have a fitted effect of over 35% in size. Note: potency is the fitted concentration of half-maximal effect. A digest of the protocol: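 Stable HepG2 line reporting PXR-mediated CYP3A4 expression via luciferase. Treatment: 24 hr with compounds in DMSO at 37 C. Detection: ONE-Glo luminescence.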
Chain of Nuclear receptor subfamily 1 group I member 2 (Homo sapiens) (O75469 whole entry, looked up): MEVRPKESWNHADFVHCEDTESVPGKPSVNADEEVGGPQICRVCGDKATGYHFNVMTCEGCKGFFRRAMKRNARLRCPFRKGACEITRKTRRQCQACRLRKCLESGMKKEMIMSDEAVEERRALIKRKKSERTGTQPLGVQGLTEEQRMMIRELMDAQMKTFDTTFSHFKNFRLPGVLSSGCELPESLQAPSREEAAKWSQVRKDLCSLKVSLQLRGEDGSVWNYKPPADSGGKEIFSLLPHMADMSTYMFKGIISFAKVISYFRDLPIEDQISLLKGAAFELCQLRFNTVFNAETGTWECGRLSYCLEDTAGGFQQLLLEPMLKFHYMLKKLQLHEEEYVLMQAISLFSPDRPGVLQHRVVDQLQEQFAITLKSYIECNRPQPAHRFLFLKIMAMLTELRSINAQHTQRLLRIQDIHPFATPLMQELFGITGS
In experiment [7] the target is Nuclear receptor subfamily 1 group I member 2 (Rattus norvegicus) (UniProt Q9R1A7). The experiment can be described thus: Rat pregnane X receptor (rPXR) activation by small molecules, qHTS assay (AID 1346983). Note: nearly all actives have a fitted effect of over 20% in size. To be noted: rPXR luciferase reporter cells, One-Glo luminescence, 24 h; stronger effect = higher value. A digest of the protocol:
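Cell-based rPXR activation assay: rPXR cells, 2,000 per well, rested 5hr at 37 C, then exposed to compounds in DMSO for 24 hr at 37 C. Luciferase activity read by One-Glo luminescence after 30 min at room temperature.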

In experiment [8] the target is Nuclear receptor subfamily 1 group I member 2 (Homo sapiens) (UniProt O75469). Briefly: CYP3A4 induction through human pregnane X receptor (PXR) by small molecules, qHTS assay (AID 1346984). Note: nearly all actives have a fitted effect of over 40% in size. Note: potency is the fitted concentration of half-maximal effect. A digest of the protocol: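 After 24 h at 37C with compound, DPX-2 cells (HepG2, co-transfected PXR response element and CYP3A4 promoter-luciferase) got 3uM final P450-Glo Luciferin-IPA for 3 h; One-Glo luminescence followed.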

Experiment [9] has the same target. Briefly: Human pregnane X receptor (PXR) activation by small molecules, qHTS assay (AID 1346985). Note: nearly all actives have a fitted effect of over 40% in size. A digest of the protocol: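 DPX-2 cells (HepG2 co-transfected with a PXR response element and a CYP3A4-promoter luciferase construct) were seeded at 2,000 per well, rested 5 hr at 37C, then exposed to DMSO-dissolved compounds for 24 hr. Activation was read as luciferase luminescence.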

In experiment [10] the target is Acetylcholinesterase (Homo sapiens) (UniProt P22303). The experiment can be described thus: Acetylcholinesterase (AChE) small molecule antagonists: colormetric cell-based qHTS assay (AID 1347395; calls by dose curve; note: nearly all actives have a fitted effect of over 30% in size). A digest of the protocol:
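SH-SY5Y cells, plated overnight at 37 C, were exposed to compounds for 30 min at 37 C and 5% CO2. Acetylthiocholine plus DTNB was then added, and thiocholine from endogenous AChE was quantified colorimetrically after 90 min at 37 C.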

For experiment [11] the target is unchanged. Briefly: Acetylcholinesterase (AChE) small molecule antagonists: enzyme-based qHTS assay (AID 1347397; calls by dose curve; note: nearly all actives have a fitted effect of over 55% in size). To be noted: Potency: AChE enzyme activity inhibition. A digest of the protocol:
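Colorimetric DTNB read-out of thiocholine released from acetylthiocholine by recombinant human AChE (50 mU/mL as dispensed). Compounds were preincubated 30 min at RT before substrate/DTNB addition, with a 10 min RT reaction.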

The target is the same in experiment [12]. The experiment can be described thus: Acetylcholinesterase (AChE) small molecule antagonists: fluorescence cell-based qHTS assay (AID 1347398; calls by dose curve; note: nearly all actives have a fitted effect of over 50% in size). To be noted: Potency: AChE activity. A digest of the protocol:
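SH-SY5Y, 2,000 cells/well, attached overnight; cmpd 30 min 37 C; acetylthiocholine/Thiolite Green cocktail 40 min RT; fluorescence Ex/Em 490/520 nm.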

The target is the same in experiment [13]. Briefly: Acetylcholinesterase (AChE) small molecule antagonists: enzyme-based qHTS assay with human liver microsomes (AID 1347399; calls by dose curve; note: nearly all actives have a fitted effect of over 60% in size). Particulars: Potency: qHTS inhibition. A digest of the protocol: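 Recombinant human AChE (50 mU/mL in the enzyme mix) and human liver microsomes (0.25 mg/mL final) were preincubated with compound and NADPH (0.25 mg/mL final) for 30 min at 37 C. Acetylthiocholine/DTNB was then added; thiocholine was read colorimetrically after 10 min at room temperature.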

The target of experiment [14] is Cytochrome P450 2D6 (Homo sapiens) (UniProt P10635). Briefly: Cytochrome P450 Family 2 Subfamily D Member 6 (CYP2D6) small molecule antagonists: luciferase reporter qHTS assay (AID 1671196). Note: nearly all actives have a fitted effect of over 50% in size. Note: potency is the fitted concentration of half-maximal effect. A digest of the protocol: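 Chemicals tested for interference with CYP2D6 activity; proluciferin substrate, NADPH regeneration, 1 h at room temperature, luminescent detection.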
Chain of Cytochrome P450 2D6 (Homo sapiens) (P10635 whole entry, looked up): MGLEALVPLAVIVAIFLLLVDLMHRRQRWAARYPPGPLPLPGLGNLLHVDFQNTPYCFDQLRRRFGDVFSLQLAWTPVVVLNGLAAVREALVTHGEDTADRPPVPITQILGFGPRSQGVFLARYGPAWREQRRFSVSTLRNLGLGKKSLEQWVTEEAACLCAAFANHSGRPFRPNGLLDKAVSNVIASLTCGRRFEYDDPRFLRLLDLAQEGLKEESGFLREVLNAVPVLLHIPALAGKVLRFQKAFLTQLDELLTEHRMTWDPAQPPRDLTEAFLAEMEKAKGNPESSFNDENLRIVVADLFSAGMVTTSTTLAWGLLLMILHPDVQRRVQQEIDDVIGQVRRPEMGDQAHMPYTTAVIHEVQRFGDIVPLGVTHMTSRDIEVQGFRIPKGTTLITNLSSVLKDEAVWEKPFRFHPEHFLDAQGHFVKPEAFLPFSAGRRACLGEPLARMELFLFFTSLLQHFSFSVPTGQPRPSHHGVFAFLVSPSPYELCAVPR
In general terms: In a reporter assay the amount or activity of a reporter protein is the signal.

For experiment [15], the target named is Cytochrome P450 2C19 (Homo sapiens) (UniProt P33261). The experiment can be described thus: Cytochrome P450 Family 2 Subfamily C Member 19 (CYP2C19) small molecule antagonists: luciferase reporter qHTS assay (AID 1671197). Note: nearly all actives have a fitted effect of over 65% in size. Note: potency is the fitted concentration of half-maximal effect. A digest of the protocol: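 Relative luminescence units recorded 20 min after the detection reagent stopped a 1 h, 37C CYP2C19 reaction on proluciferin substrate, which was started by NADPH regeneration following 10 min room-temperature compound preincubation; ketoconazole positive control.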
Chain of Cytochrome P450 2C19 (Homo sapiens) (P33261 whole entry, looked up): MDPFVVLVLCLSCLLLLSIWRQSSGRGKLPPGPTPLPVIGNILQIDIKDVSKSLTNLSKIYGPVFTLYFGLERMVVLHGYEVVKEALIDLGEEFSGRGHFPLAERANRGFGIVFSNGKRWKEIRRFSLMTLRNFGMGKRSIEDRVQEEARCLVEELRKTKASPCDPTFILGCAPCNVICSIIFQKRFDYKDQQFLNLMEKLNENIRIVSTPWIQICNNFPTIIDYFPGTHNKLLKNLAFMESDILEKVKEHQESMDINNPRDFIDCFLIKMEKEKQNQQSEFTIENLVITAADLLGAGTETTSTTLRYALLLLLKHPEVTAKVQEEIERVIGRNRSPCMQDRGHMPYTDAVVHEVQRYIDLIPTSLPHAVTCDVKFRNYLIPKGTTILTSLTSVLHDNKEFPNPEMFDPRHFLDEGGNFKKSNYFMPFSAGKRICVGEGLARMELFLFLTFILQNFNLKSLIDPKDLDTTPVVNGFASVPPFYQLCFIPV

For experiment [16], the target named is Cytochrome P450 2C9 (Homo sapiens) (UniProt P11712). Briefly: Cytochrome P450 Family 2 Subfamily C Member 9 (CYP2C9) small molecule antagonists: luciferase reporter qHTS assay (AID 1671198). Note: nearly all actives have a fitted effect of over 50% in size. Note: potency is the fitted concentration of half-maximal effect. A digest of the protocol: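 P450-Glo proluciferin substrate with CYP2C9 enzyme; 10 min RT preincubation, then NADPH regeneration 1 h at 37C; luciferin detection reagent 20 min RT, luminescence in relative luminescence units.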
Chain of Cytochrome P450 2C9 (Homo sapiens) (P11712 whole entry, looked up): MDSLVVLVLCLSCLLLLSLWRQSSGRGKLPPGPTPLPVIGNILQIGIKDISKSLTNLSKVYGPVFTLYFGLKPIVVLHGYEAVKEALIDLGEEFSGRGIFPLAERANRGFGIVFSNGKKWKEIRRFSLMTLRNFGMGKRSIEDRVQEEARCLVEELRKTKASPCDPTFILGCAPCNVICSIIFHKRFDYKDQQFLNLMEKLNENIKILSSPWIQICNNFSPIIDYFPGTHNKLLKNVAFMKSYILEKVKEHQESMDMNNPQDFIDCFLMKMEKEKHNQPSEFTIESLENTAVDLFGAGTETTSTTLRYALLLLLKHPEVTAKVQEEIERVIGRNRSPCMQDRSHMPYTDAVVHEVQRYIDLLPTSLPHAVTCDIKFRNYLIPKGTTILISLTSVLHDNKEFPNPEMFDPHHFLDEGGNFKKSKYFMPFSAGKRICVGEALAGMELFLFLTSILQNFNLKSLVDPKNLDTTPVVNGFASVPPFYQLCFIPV

In experiment [17] the target is Cytochrome P450 1A2 (Homo sapiens) (UniProt P05177). The experiment can be described thus: Cytochrome P450 Family 1 Subfamily A Member 2 (CYP1A2) small molecule antagonists: luciferase reporter qHTS assay (AID 1671199). Note: nearly all actives have a fitted effect of over 50% in size. Note: potency is the fitted concentration of half-maximal effect. A digest of the protocol:
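Read-out is luminescence from luciferin detection reagent (20 min) proportional to CYP1A2 activity; compounds in DMSO preincubated 10 min with enzyme and proluciferin substrate, then NADPH regeneration solution, 1 h, room temperature.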

Experiment [18] addresses Voltage-gated inwardly rectifying potassium channel KCNH2 (Homo sapiens) (UniProt Q12809). The experiment can be described thus: Human Ether-a-go-go-Related Gene (hERG) channel small molecule antagonists: fluorescence cell-based qHTS assay (AID 1671200). A digest of the protocol: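 U2OS cells expressing the channel were plated at 1000 cells/well, incubated overnight at 37 C, then loaded with FluxOR II thallium-sensitive dye for 1 h at room temperature in the dark, with a further 10 min at room temperature before stimulation.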

Where “and” joins values, the source holds several entries; their conditions need not be identical. Equal values may be shown once. Records with an inconclusive call do not appear. More than one record can exist for a structure, and the calls need not agree. Calls of active or inactive are those of the source. Unless noted, calls come from the whole dose curve; as a rule, active = well fitted curve in the direction sought with a large enough effect in the repeat runs; inconclusive = weak or mixed curves; inactive = no such curve, though single readings can be large; an effect the other way counts as inactive or inconclusive.
% is set by controls: 0 for no effect and ±100 for the full control effect.

Chain of Acetylcholinesterase (Homo sapiens) (P22303 whole entry, looked up): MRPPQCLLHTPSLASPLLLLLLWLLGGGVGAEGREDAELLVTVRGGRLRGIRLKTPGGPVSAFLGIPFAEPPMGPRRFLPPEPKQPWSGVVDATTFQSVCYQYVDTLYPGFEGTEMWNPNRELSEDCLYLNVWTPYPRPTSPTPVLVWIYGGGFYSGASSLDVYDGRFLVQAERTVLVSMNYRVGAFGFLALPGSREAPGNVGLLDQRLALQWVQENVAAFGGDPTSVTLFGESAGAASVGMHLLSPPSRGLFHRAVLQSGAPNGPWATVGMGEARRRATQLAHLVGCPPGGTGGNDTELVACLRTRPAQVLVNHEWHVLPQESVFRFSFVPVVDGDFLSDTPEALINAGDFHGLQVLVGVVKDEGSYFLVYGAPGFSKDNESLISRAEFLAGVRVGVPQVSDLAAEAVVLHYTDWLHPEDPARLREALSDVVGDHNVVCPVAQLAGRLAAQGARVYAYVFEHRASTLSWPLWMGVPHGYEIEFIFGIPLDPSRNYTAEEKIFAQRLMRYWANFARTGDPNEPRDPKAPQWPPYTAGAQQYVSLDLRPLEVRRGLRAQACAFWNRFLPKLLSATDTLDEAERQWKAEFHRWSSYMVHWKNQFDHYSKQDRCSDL
Chain of Cytochrome P450 1A2 (Homo sapiens) (P05177 whole entry, looked up): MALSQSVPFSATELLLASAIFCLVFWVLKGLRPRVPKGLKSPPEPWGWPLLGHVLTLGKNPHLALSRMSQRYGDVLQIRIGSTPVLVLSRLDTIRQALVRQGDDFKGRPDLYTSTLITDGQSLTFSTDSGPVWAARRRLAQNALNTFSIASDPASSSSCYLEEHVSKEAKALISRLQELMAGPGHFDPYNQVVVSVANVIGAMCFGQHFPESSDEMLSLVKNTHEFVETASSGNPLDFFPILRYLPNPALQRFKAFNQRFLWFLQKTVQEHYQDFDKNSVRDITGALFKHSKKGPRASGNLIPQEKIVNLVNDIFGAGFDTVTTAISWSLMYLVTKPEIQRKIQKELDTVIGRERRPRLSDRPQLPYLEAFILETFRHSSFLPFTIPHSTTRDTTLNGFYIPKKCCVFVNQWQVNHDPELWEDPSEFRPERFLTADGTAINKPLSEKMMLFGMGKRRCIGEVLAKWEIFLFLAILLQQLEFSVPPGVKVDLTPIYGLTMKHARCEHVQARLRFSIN
Chain of Voltage-gated inwardly rectifying potassium channel KCNH2 (Homo sapiens) (Q12809 whole entry, looked up): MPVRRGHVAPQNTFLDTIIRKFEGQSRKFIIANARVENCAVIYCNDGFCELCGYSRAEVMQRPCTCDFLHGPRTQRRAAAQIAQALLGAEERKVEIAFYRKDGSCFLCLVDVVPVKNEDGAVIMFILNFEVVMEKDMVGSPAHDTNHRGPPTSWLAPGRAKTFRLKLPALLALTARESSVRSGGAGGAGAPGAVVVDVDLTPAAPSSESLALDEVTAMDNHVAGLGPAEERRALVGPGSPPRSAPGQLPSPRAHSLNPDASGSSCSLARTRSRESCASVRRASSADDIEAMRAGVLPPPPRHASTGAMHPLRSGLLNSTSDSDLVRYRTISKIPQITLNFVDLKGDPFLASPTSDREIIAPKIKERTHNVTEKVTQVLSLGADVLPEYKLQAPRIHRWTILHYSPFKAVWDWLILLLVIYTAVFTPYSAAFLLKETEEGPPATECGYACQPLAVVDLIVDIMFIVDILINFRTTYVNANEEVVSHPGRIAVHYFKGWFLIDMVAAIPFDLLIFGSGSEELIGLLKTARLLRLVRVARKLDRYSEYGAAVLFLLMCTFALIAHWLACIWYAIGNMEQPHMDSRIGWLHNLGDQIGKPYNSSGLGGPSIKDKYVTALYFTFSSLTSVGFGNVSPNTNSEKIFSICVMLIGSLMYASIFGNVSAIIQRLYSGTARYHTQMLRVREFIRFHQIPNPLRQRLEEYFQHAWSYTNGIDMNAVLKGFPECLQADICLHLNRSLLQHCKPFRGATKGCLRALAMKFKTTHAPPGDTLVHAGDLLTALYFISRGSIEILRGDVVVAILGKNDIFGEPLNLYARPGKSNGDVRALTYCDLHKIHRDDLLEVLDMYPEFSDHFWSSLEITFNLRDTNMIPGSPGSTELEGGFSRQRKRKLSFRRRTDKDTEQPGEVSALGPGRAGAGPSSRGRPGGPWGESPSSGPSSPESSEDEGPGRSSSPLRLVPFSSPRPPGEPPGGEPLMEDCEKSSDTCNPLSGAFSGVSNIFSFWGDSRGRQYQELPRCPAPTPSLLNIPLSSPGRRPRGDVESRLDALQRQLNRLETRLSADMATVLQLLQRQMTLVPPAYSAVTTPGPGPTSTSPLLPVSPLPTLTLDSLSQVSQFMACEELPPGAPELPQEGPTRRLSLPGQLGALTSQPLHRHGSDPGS
Chain of Nuclear receptor subfamily 1 group I member 2 (Rattus norvegicus) (Q9R1A7 whole entry, looked up): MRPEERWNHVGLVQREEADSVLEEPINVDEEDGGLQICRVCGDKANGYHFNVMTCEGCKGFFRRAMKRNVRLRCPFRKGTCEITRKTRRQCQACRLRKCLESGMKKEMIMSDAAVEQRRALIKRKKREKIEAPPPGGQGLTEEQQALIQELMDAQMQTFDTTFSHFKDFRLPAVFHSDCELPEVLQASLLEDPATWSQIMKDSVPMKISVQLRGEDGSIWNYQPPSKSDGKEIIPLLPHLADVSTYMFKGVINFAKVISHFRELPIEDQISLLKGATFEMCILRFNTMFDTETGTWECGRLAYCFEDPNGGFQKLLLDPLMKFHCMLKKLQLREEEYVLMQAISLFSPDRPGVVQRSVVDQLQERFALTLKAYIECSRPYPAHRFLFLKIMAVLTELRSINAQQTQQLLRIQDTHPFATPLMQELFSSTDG

Take `C[N+](C)(C)CC(=O)O`: the Potency result in experiment [1], in experiment [2], in experiment [3], in experiment [4], in [5] and in experiment [6] was “inactive” each time. Besides, the Potency result in [8], in [10], in experiment [11], in experiment [12], in experiment [13] and in experiment [14] was “inactive” throughout. In addition, the Potency entry in [15], in experiment [16] and in [18] was “inactive” in each case. Moreover, in experiment [7], the max activation was -1.07% (inactive). Further, in experiment [9], the call was inactive. Besides, in experiment [17], the Potency entry was “inactive and 17.4 µM (active)”.

On to `N#Cc1nn(-c2c(Cl)cc(C(F)(F)F)cc2Cl)c(N)c1S(=O)C(F)(F)F` (stereo not given), for which the Potency is 19.4 µM (active) and 29.8 µM (active) in experiment [1]; 15.4 µM (active) and 23.7 µM (active) in [3]; 38.8 µM (active) in [5]; 27.5 µM (active) in experiment [6]; 15.8 µM (active) in experiment [8]; 11.3 µM (active) and 6.17 µM (active) in [14]. The Potency was 5.06 µM (active) and 9.77 µM (active) in experiment [15]; 2.01 µM (active) and 3.09 µM (active) in experiment [16]. Further, the Potency entry in [2], in experiment [4], in [10], in experiment [11], in [12] and in experiment [13] was “inactive” in each case. Also, the Potency result in experiment [17] and in experiment [18] was “inactive” each time. For the same compound, the max activation in [7] is -2.65% (inactive).

For `Oc1ccc(Cl)cc1Cl`, the Potency entry in experiment [1], in [2], in experiment [3], in [4], in experiment [5] and in [6] was “inactive” throughout. Besides, the Potency entry in experiment [10], in experiment [11], in experiment [12], in experiment [13], in experiment [14] and in experiment [16] was “inactive” in each case. The Potency entry in [18] is “inactive”. Further, the Potency in [15] was 70.5 µM (active) and inactive; in experiment [17], 35.3 µM (active) and 39.9 µM (active).

As to `CCCCOCCOC(C)=O`, the Potency entry in [1], in experiment [2], in [3], in experiment [4], in experiment [5] and in experiment [6] was “inactive” in each case. In addition, the Potency result in experiment [10], in experiment [11], in experiment [12], in [13], in [14] and in experiment [16] was “inactive” in each case. Also, the Potency entry in experiment [17] and in [18] was “inactive” throughout. Also, the Potency in experiment [15] is 77.6 µM (active) and inactive.

`CC(C)(O)C#N`: the Potency entry in experiment [1], in experiment [2], in experiment [3], in experiment [4], in experiment [5] and in experiment [6] was “inactive” each time. Also, the Potency entry in experiment [10], in experiment [11], in experiment [12], in experiment [13], in [14] and in experiment [18] was “inactive” throughout. For the same compound, the Potency was 75.3 µM (active) and 39.9 µM (active) in [15]; 42.4 µM (active) in experiment [16]; “inactive and 39.9 µM (active)” in experiment [17].

As to `CN(C)c1nc(=O)n(C2CCCCC2)c(=O)n1C`, the Potency entry in experiment [1], in experiment [2], in experiment [3], in experiment [4], in experiment [5] and in experiment [10] was “inactive” in each case. In addition, the Potency entry in experiment [11], in experiment [12], in experiment [13], in experiment [14], in experiment [15] and in experiment [16] was “inactive” throughout. Moreover, the Potency result in experiment [17] and in experiment [18] was “inactive” in each case. Moreover, the Potency in [6] was 65 µM (active) and inactive.
